This is part of a sample that, as a whole, favours compounds with a hit. Of some 83,000 tested, about 20% had one in any assay.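 Cells were grown in 96-well plates and exposed to the test compound at a single concentration for 48 hours; results are reported as percent growth, with values below 10 considered active.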 Unmarked numbers belong to inactive results. Calls of active or inactive are those of the source.
What was measured:
Assay in all cases: NCI-60 one-dose screen, 48 h (100 = growth as untreated, 0 = no growth, -100 = all killed)
Conditions in all cases: 10 µM unless noted
[1] = system: T-47D breast
[2] = system: BT-549 breast
[3] = system: MDA-MB-435 melanoma
[4] = system: SW-620 colon
[5] = system: MCF7 breast
[6] = system: HCT-116 colon
[7] = system: HCC-2998 colon
[8] = system: KM12 colon

Compound	growth [1]	growth [2]	growth [3]	growth [4]	growth [5]	growth [6]	growth [7]	growth [8]
Clc1ccc2c(NCCNc3nc(Cl)nc4ccccc34)ccnc2c1	-63.6% (active)	-65.6% (active)	-89.4% (active)	-77.1% (active)	-63.8% (active)	-96.7% (active)	-64.1% (active)	-76.5% (active)
Nc1ncnc2c1ccn2-c1cccc(NC(=O)c2cccc(C(F)(F)F)c2)c1	59.2%	89.9%	59%	90.2%	58.6%	68.5%	98.6%	54%
Fc1ccc(Nc2ncnc3ccc(-c4cn[nH]c4)cc23)cc1Cl	-20.2% (active)	58%	79.8%	78.1%	23.3%	51.2%	85%	67.1%
COc1cc(Br)c(-c2nc(-c3ccccc3)c(-c3ccccc3)n2Cc2ccccc2)cc1OC	35.8%	75.9%	59.8%	73.4%	38.3%	30.3%	67.9%	49.6%
Nc1ccc(S(=O)(=O)Nc2cc(I)cc(I)c2)cc1	105%	118%	106%	119%	120%	99.5%	105%	111%
CCOC(=O)c1noc2c1CCc1cn(Cc3cc(OC)cc(OC)c3)cc1-2	94.7%	91.5%	103%	103%	94.9%	92.3%	88.9%	100%
CC(C(C(=O)N1CCCCC1)N1CCCCC1)N1CCCCC1 (configuration not stated)	107%	111%	109%	108%	104%	97%	107%	113%
CC(C)(C)OC(=O)N1CCN(CCn2cc(C(F)(F)F)c3c(Cl)ncnc32)CC1	90.3%	118%	47.1%	12%	87.4%	12.1%	86.1%	95.9%
C[C@]12CC[C@@H]3c4ccc(O)c(N)c4CC[C@H]3[C@@H]1CC[C@@H]2O	124%	99.3%	108%	122%	116%	89.9%	120%	103%
CCn1c(SC)nnc1-c1cc2c([nH]c3ccccc32)c(-c2cccc(O)c2)n1	10.8%	29.4%	-32.4% (active)	33.1%	13.8%	13.2%	41.5%	11.5%
CN(C)CCCOc1c(Br)cc(/C=C/C(=O)N(C)CCc2cc(Br)c(OCCCN(C)C)c(Br)c2)cc1Br	92.8%	76.5%	19.8%	32%	32.5%	12.1%	73%	47.7%
C/C(=N/O)c1ccc(NC(=O)Cn2nc(-c3ccc(Cl)cc3)nc2N)cc1	87%	116%	109%	104%	84.9%	107%	103%	98.4%
COc1cc2c(cc1OC)-c1c(oc3c4c(ccc3c1=O)OC(C)(C)C=C4)CO2	39.2%	52.6%	61.2%	89.8%	48.8%	40.3%	81.5%	76.8%
CCOc1cccc(Nc2nc(N)nc3[nH]c4ccc(O)cc4c23)c1	18.8%	68.8%	84.2%	76.1%	43.1%	72.9%	89.8%	87.6%
Fc1ccc(/C=N/n2c(-c3cc(Cl)cc(Cl)c3Cl)nn(CNc3ccc(Cl)nn3)c2=S)cc1	86%	114%	97.9%	112%	98.9%	78.1%	107%	97.3%
COc1ccc2c(c1)C(=O)/C(=C/c1cccc(OCC(=O)c3ccccc3)c1)O2	-31.7% (active)	-15.9% (active)	38%	-82.7% (active)	32%	0.433% (active)	-71.2% (active)	71.7%
COC(=O)CCCNS(=O)(=O)c1cc(C(=O)Nc2ccc(NC(=O)c3cc(S(=O)(=O)NCCCC(=O)OC)c(O)c(O)c3O)cc2)c(O)c(O)c1O	97.2%	99.4%	1.35% (active)	95.8%	73.7%	76.9%	93.4%	96%
Cc1cc(O[C@@H]2O[C@@H](C)[C@H](O)[C@@H](O)[C@H]2O)c2c3c(c(O[C@@H]4O[C@@H](C)[C@H](O)[C@@H](O)[C@H]4O)cc2c1)C(=O)c1c(O)cccc1C3=O	56.6%	6.47% (active)	92.8%	93.4%	81%	81%	91.1%	86.8%
COc1cc(Nc2ncccc2C(=O)Nc2nc3ccc(F)cc3s2)cc(OC)c1OC	36.2%	89.3%	21%	96.8%	94.9%	13.8%	84.7%	78.9%
CCCCCCCCCCCCCCCC(=O)NS(=O)(=O)OC[C@H]1O[C@@H](n2cnc3c(N)ncnc32)[C@H](O)[C@@H]1O	-16.9% (active)	-65.2% (active)	-74.5% (active)	-39.2% (active)	5.8% (active)	-25.8% (active)	-85.9% (active)	-39.2% (active)
Cn1c(I)c(C#C[Si](C)(C)C)c(=O)[nH]c1=O	21.9%	40.7%	58.7%	-66.5% (active)	82.1%	-43.1% (active)	-67.1% (active)	103%
COc1cc(NC(C)CCCN2C(=O)c3ccccc3C2=O)c2nccc(C)c2c1OC (configuration not stated)	78.2%	113%	104%	93.5%	40.4%	87.8%	113%	97.4%
CCCCOc1nc2ccc(Cl)cc2cc1/C=C/C(=O)/C=C/c1ccc(Cl)cc1	53.8%	36.3%	2.31% (active)	42.5%	23%	-29.1% (active)	60.4%	51.6%
C#C[C@@]1(O)[C@@H](CO)O[C@@H](n2cc(C(F)(F)F)c3c(N)ncnc32)[C@@H]1O	-19.3% (active)	-12.1% (active)	14.7%	4.55% (active)	1.74% (active)	4.15% (active)	3.76% (active)	6.52% (active)
O=C(Nc1cccc([N+](=O)[O-])c1)Nc1cccc([N+](=O)[O-])c1	6.88% (active)	50.5%	63.1%	45.4%	20.7%	37.3%	45.2%	27.7%
Cc1ccc2[nH]c3nc4cccnc4c(C)c3c2c1	14.2%	68.6%	108%	91.6%	1.4% (active)	91.9%	92.7%	72.8%
COc1ccc(-c2cnc(-c3ccc(F)cc3)[nH]2)cc1	86.9%	314%	-6.97% (active)	18.6%	26.3%	-68.8% (active)	-10% (active)	30.6%
CCC(CC(C)C)Nc1ccc(NC(CC)CC(C)C)cc1 (configuration not stated)	69.2%	97.1%	107%	84.2%	89.5%	59.2%	95.6%	63.2%
CC1=C2C(=C[C@@](C)(CO)[C@@H]2OC(=O)N(C)CCN(C)C(=O)OC(C)(C)C)C(=O)[C@](C)(O)C12CC2	45.2%	56.8%	72.6%	71.3%	34.8%	15.9%	75.8%	74%

Reference: PubChem BioAssay (NCI)
